Out of some 69,000 compounds screened, about 8,600 (12%) showed an effect of 50% or more. The list comes from a sample in which strong results are over-represented; it also holds similar structures and randomly drawn compounds.
system: Plasmodium berghei; test: Screen against P. berghei liver stage (PbLuc), transformed with Luciferase, at 10uM; type: functional, HepG2; conditions: tested at 10 uM

`CCc1csc(C2CCCN(C(=O)c3ccc4[nH]nnc4c3)C2)n1` (stereo unspecified) was tested. Which INHIBITION did it give?
Its INHIBITION is -10.1%.

`Cc1ccc(-c2cn[nH]c2C2CCCN(c3cc(N)ncn3)C2)cc1` (stereo unspecified) was tested. Which INHIBITION did it give?
Its INHIBITION is 75.4%.

For `Cc1cccc(CN2CCc3onc(Cn4cccc4)c3C2)n1`, which INHIBITION is on record?
Its INHIBITION is 31.5%.

`Fc1cnc(N2CCCC3(CN(Cc4ccncc4)CCO3)C2)nc1` (stereo unspecified) was tested. Which INHIBITION did it give?
The INHIBITION was 1.71%.

`CCCc1nc(C)cc(N2CCC3(CCC(=O)N(C4CC4)C3)CC2)n1` was tested. Which INHIBITION did it give?
Its INHIBITION is -23.5%.

For `COc1ccc(NC(=O)Nc2cnc(N3CCN(C)CC3)nc2)cc1Cl`, which INHIBITION is on record?
The INHIBITION was 45%.

Which INHIBITION does the source give for `O=C(c1ccccc1F)N1CCOC(c2nc(-c3ncccn3)no2)C1` (stereo unspecified) here?
The INHIBITION was 18.9%.

`COc1ccccc1CC(C)CC(=O)NS(=O)(=O)C(C)C` (stereo unspecified) was tested. Which INHIBITION did it give?
Its INHIBITION is 9.57%.

`O=C(CCCOCc1ccccc1)N1CCCC(n2cncn2)C1` (stereo unspecified) was tested. Which INHIBITION did it give?
The INHIBITION was 21.6%.

`Cc1ccnn1CCC(=O)N1CCCC2(C1)NC(=O)c1ccccc1O2` (stereo unspecified) was tested. Which INHIBITION did it give?
The INHIBITION was -2.2%.

How did the INHIBITION turn out when `Cc1nc2c(c(NCCc3nccs3)n1)CCN(CC1CC1)CC2` was run?
The INHIBITION was 64.1%.

With `Cn1nc(CNc2ncccn2)c2c1CN(c1cnccn1)CC2` as the compound, how does the INHIBITION read?
The INHIBITION was 32.1%.

`CC(C)N(C)Cc1cnc2n1CCN(Cc1ccsc1)C2` was tested. Which INHIBITION did it give?
The INHIBITION was 21.4%.

Which INHIBITION does the source give for `c1cnc(N2CCC(c3nccn3CC3CC3)CC2)nc1` here?
The INHIBITION was 36.5%.

For `CCC(CO)n1cnc2scc(C)c2c1=O` (stereo unspecified), which INHIBITION is on record?
The INHIBITION was 1.19%.

Which INHIBITION does the source give for `OCCOc1cc(F)ccc1NCc1cccc(F)c1F` here?
Its INHIBITION is 54.5%.

For `CN(C)c1ccc(C2CC(=O)Nc3c2cnn3Cc2ccco2)cc1` (stereo unspecified), which INHIBITION is on record?
The INHIBITION was 1.45%.

How did the INHIBITION turn out when `Cn1ccnc1CC1CCCN(C(=O)Cc2ccccc2)C1` (stereo unspecified) was run?
Its INHIBITION is 21.9%.

With `Fc1cnc(N2CCCC3(CCN(Cc4cccs4)C3)C2)nc1` (stereo unspecified) as the compound, how does the INHIBITION read?
Its INHIBITION is 57.9%.

Which INHIBITION does the source give for `CCc1cnc(CNC(=O)NC2CCN(C3CCCC3)CC2)s1` here?
Its INHIBITION is -104%.

For `Cc1ccc([C@]2(O)CC[C@H]3CN(Cc4cccnc4)C[C@H]32)nc1`, which INHIBITION is on record?
Its INHIBITION is 41.2%.

`COCCc1nnc(NC(=O)Cc2ccccc2Cl)o1` was tested. Which INHIBITION did it give?
The INHIBITION was 35.1%.

Which INHIBITION does the source give for `COCCN1CCC2(CCN(Cc3ccc(OC)cc3)CC2)C1=O` here?
The INHIBITION was 38.3%.

With `Cc1c(C(=O)N[C@@H]2CC[C@@H](N3CCCC3)[C@@H]2O)[nH]c2ccc(F)cc12` as the compound, how does the INHIBITION read?
The INHIBITION was 29.5%.

How did the INHIBITION turn out when `O=C([C@H]1C[C@H]2OCC[C@H]2N(CC2CCOCC2)C1)N1CCCC1` was run?
Its INHIBITION is 76.3%.

With `CCOc1ccc2nc(CN3CCC(CN)C3)ccc2c1` (stereo unspecified) as the compound, how does the INHIBITION read?
Its INHIBITION is 57.5%.

How did the INHIBITION turn out when `COc1ccc(C2CCCN2c2ccc(C#N)cn2)c(OC)c1` (stereo unspecified) was run?
The INHIBITION was 37.7%.

`CC(C)c1cc(Br)ccc1NC(=O)NCC(O)CO` (stereo unspecified) was tested. Which INHIBITION did it give?
The INHIBITION was 25.4%.

`Cc1cccc(CC2CCCN(C(=O)Cc3csc(C)n3)C2)n1` (stereo unspecified) was tested. Which INHIBITION did it give?
The INHIBITION was -8.12%.

With `O=C(NC1CC1)c1cc2c(s1)CCN2C(=O)C1CC1` as the compound, how does the INHIBITION read?
Its INHIBITION is 51.4%.

How did the INHIBITION turn out when `CCCc1noc(C2CCN(C(=O)C3CCCO3)CC2)n1` (stereo unspecified) was run?
Its INHIBITION is 13.9%.

`O=C(CN1CCOC(CNc2cccnn2)C1)NCc1cccs1` (stereo unspecified) was tested. Which INHIBITION did it give?
The INHIBITION was 36.55%.

With `Cc1cnc(N2CC[C@H]3[C@@H]2CCC(=O)N3c2ccccc2)nc1` as the compound, how does the INHIBITION read?
The INHIBITION was 2.7%.

How did the INHIBITION turn out when `O=C(NCCCc1nc(=O)[nH][nH]1)Nc1ccc(Cl)cc1` was run?
Its INHIBITION is 23.9%.

How did the INHIBITION turn out when `CNC(=O)CN1CCc2c(CNc3nccs3)n[nH]c2C1` was run?
The INHIBITION was -4.88%.

With `CC(C)(C)c1nnc(CN(Cc2cccs2)CC2CCCO2)o1` (stereo unspecified) as the compound, how does the INHIBITION read?
Its INHIBITION is 44%.

With `N#Cc1ccc(CNC(=O)NC2CCN(c3ncccn3)CC2)cc1` as the compound, how does the INHIBITION read?
Its INHIBITION is 23.3%.

How did the INHIBITION turn out when `FC(F)(F)c1cccc(OC2CCN(Cc3c[nH]cn3)CC2)c1` was run?
The INHIBITION was 88%.

Which INHIBITION does the source give for `CCc1nc(C2CCCN(C(=O)NC(C)C)C2)no1` (stereo unspecified) here?
The INHIBITION was 13.6%.

With `CN(C)c1ccc(NC(=O)NCc2ccc(Cl)s2)cn1` as the compound, how does the INHIBITION read?
The INHIBITION was -21%.

For `Cc1c(C(=O)NC2=NCCS2)cnn1-c1ccc(Br)cc1`, which INHIBITION is on record?
The INHIBITION was -156%.

For `NC(=O)Nc1cccc(C(=O)N(Cc2ccc(F)cc2)C2CC2)c1`, which INHIBITION is on record?
Its INHIBITION is 13.5%.

How did the INHIBITION turn out when `CCC(=O)Nc1cccc(OCC(=O)N2CC=CC2C(C)C)c1` (stereo unspecified) was run?
The INHIBITION was -16.6%.

`COCCSCC(=O)NCc1ccc(N(C)C)nc1` was tested. Which INHIBITION did it give?
Its INHIBITION is 43.5%.

Which INHIBITION does the source give for `COc1ncccc1CN1CCC2(CCCN2S(C)(=O)=O)CC1` here?
Its INHIBITION is 45.2%.

For `CS(=O)(=O)c1cccc(C(N)c2ccc(Cl)cc2)c1` (stereo unspecified), which INHIBITION is on record?
Its INHIBITION is -53.2%.

`Cc1nn(CC(=O)Nc2ccon2)c(C)c1Br` was tested. Which INHIBITION did it give?
Its INHIBITION is 40.8%.

With `Cc1cc(-c2nn(C)c(Cl)c2CN2CCN(C)C(C(=O)O)C2)no1` (stereo unspecified) as the compound, how does the INHIBITION read?
The INHIBITION was 59.4%.

Which INHIBITION does the source give for `Cc1cccc(CNC2CCCc3c2cnn3C)c1` (stereo unspecified) here?
The INHIBITION was 25.1%.

Which INHIBITION does the source give for `CC(C)(C)NC(=O)CN1CCNCC1` here?
The INHIBITION was -30%.

For `CC(NC(=O)NCCCc1n[nH]c(N)c1C#N)c1ccc(F)c(F)c1` (stereo unspecified), which INHIBITION is on record?
The INHIBITION was -23.8%.

How did the INHIBITION turn out when `CC(=O)NC1CCN(c2cc(C3CCNCC3)ccn2)CC1` was run?
The INHIBITION was 20.2%.

With `Cc1cc(Br)c2c(c1)C1(CC(=O)Nc3c1cnn3C(C)C)C(=O)N2` (stereo unspecified) as the compound, how does the INHIBITION read?
The INHIBITION was -34.8%.

`CNC(=O)N1C[C@@H]2C[C@H](C(=O)NCc3cccnc3)[C@H](C1)O2` was tested. Which INHIBITION did it give?
Its INHIBITION is 7.65%.

For `Cc1ccc(S(=O)(=O)NC2CNC(=O)C2)cc1C` (stereo unspecified), which INHIBITION is on record?
Its INHIBITION is 38.5%.

`O=C(N1CCCC1)N1C[C@@H]2CN(Cc3ccoc3)CCO[C@@H]2C1` was tested. Which INHIBITION did it give?
The INHIBITION was 80%.

Which INHIBITION does the source give for `COC(=O)c1ccn(COc2ccccc2Cl)n1` here?
The INHIBITION was -15.5%.

For `c1cnnc(N[C@@H]2CC[C@@H]3CN(Cc4ccc5[nH]ccc5c4)C[C@@H]32)c1`, which INHIBITION is on record?
The INHIBITION was 27.2%.

Which INHIBITION does the source give for `CC(C)CO[C@H]1CN(S(=O)(=O)c2cn(C)cn2)[C@@H]2CCCO[C@H]12` here?
Its INHIBITION is 53.9%.

For `CC(C)N(CCNC(=O)c1n[nH]c2ccccc12)C(C)C`, which INHIBITION is on record?
Its INHIBITION is 24.8%.

How did the INHIBITION turn out when `CN1CCN(C(=O)C2CCN(c3cccnn3)C2)CC1` (stereo unspecified) was run?
The INHIBITION was -18.9%.

How did the INHIBITION turn out when `Cc1ccc(-c2nc(CC(=O)N3CCCC(NC(=O)C(C)C)C3)cs2)o1` (stereo unspecified) was run?
Its INHIBITION is 51.7%.

`CCNC(=O)NCCCn1nc2ccccn2c1=O` was tested. Which INHIBITION did it give?
The INHIBITION was -12.2%.

For `Cc1c(CNC(=O)c2cn(CCC3CCCCN3)nn2)cnn1C` (stereo unspecified), which INHIBITION is on record?
Its INHIBITION is -70.7%.

Which INHIBITION does the source give for `CNc1cc2c(nn1)CCN(C(=O)c1ccc3c(c1)CCC3)C2` here?
Its INHIBITION is 27.4%.

With `NC(=O)c1ccc(CNC2CC2)cc1` as the compound, how does the INHIBITION read?
Its INHIBITION is -30.1%.

For `CNC(=O)[C@H]1CC[C@@H]2[C@@H](CCN2C(=O)N(C)C)O1`, which INHIBITION is on record?
Its INHIBITION is 15.7%.

With `CN1CCOCC2(CCN(Cc3ccc[nH]3)CC2)C1` as the compound, how does the INHIBITION read?
The INHIBITION was 18.7%.

With `COCC(=O)N1CCCn2c(CN3CCOCC3)nnc2C1` as the compound, how does the INHIBITION read?
Its INHIBITION is -2.46%.

Which INHIBITION does the source give for `COc1ccc2c(c1)CCCN2C(=O)c1cccc(N(C)C)c1` here?
Its INHIBITION is 87.9%.

Which INHIBITION does the source give for `CN(C)C(=O)CN1CCC2(CCN(S(C)(=O)=O)CC2)C1=O` here?
Its INHIBITION is 18.6%.
